Assay outcomes deposited in PubChem BioAssay by National Center for Advancing Translational Sciences (NCATS).
Gal4-VP16 FLuc: Gal4-VP16 reporter inhibition counter-screen; Drosophila S2 Gal4-VP16 UAS-luciferase, luminescence, 20 h; Potency, µM (doses to about 53.6 µM), hits mostly inhibitors; 3.5% of 310,000 active;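 also: Gal4-VP16 expression switched on by copper sulfate through the metallothionein promoter; nearly all actives have a fitted effect of over 50% in size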
Chronic BCR inh: chronic active BCR signaling inhibition; ABC-DLBCL IkBa-CBG/CBR reporter, luminescence ratio, 4 h; Potency, µM (highest dose often 46.1 µM), actives largely listed as inhibitors; 0.05% of 340,000 active; active = well fitted inhibition curve with a large enough effect in the signal ratio, with a control signal flat, not every such curve was filed as active; inconclusive = small, poorly fitted or top-dose-only effect, or effect the other way, or a change in a side signal; the % refers to the signal ratio
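TMD8 ABC-DLBCL cells carrying doxycycline-inducible green luciferase fused to IkappaBalpha plus unfused red luciferase were exposed to compounds (up to 46 uM) for 4 hrs at 37C. Activity came from the overlap-corrected green/red luminescence ratio.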
uPA generation: cell surface uPA generation inhibition; cell surface uPA generation assay, qHTS; Potency, µM (highest dose often 38.3 µM), hits mostly inhibitors; 0.31% of 330,000 active; active = well fitted inhibition curve with a large enough effect; inconclusive = small, poorly fitted or top-dose-only effect; inactive = no such curve, though single readings can be large or run the other way; tested in mouse RAW 264.7 cells; also: nearly all actives have a fitted effect of over 55% in size
Mito fusion yeast: inhibitors of mitochondrial division or activators of mitochondrial fusion; AID 485298; 0.23% of 320,000 active; S. cerevisiae fusion-defective mutant growth rescue, CellTiterGlo 48 h; Potency, µM (series often up to 46.1 µM), most hits filed as activators; also: nearly all actives have a fitted effect of over 45% in size
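Luminescent cell viability in 1536-well qHTS format served as the measure of rescued growth in ts fusion-mutant S. cerevisiae cultured on non-fermentable YPEG for 48 hours at 37C.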
RORg inh: ROR gamma (mouse) transcription inhibition; P51450; Drosophila S2 Gal4-RORgamma UAS-luciferase reporter, 20 h; Potency, µM (titrated, usually from 53.6 µM), usual class: inhibitors; 5.4% of 310,000 active; also: nearly all actives have a fitted effect of over 60% in size
Target sequence (P51450 whole entry, looked up, the tested form may be a part): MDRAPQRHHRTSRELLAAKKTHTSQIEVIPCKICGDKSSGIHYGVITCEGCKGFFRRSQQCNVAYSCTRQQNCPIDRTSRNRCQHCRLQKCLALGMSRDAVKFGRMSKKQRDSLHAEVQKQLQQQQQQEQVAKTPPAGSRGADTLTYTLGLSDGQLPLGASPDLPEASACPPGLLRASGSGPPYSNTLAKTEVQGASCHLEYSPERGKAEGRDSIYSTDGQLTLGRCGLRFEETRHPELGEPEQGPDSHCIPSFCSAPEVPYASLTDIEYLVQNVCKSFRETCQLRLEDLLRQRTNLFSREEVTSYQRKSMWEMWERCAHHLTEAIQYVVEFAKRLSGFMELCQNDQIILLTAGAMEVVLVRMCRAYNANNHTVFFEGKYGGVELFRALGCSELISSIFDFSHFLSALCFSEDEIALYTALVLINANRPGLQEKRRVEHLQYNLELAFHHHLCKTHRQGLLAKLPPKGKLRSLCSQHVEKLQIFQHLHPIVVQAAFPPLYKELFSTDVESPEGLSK
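A Gal4/UAS one-hybrid system in insect cells: metallothionein-promoter Gal4–ROR gamma fusion plus Photinus luciferase reporter. Copper sulfate 700 uM final, 20 hr ambient incubation, luminescent detection after 10 min with reagent.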
Integrin act MD: activators of alpha7 integrin expression for muscular dystrophy; alpha7betagal myoblasts, beta-gal FDG fluorescence, 48 h; Potency, µM (titrated, usually from 38.3 µM), most hits filed as activators; 0.064% of 350,000 active; AID 624291; also: nearly all actives have a fitted effect of over 60% in size
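alpha7betagal+/- myoblasts (passage 13, 250/well) treated 48 h at 37C with compounds at 1:260 dilution of DMSO stock. Lysed, then beta-galactosidase activity read as FDG fluorescence (ex 480/em 540) after 30 min, with pre-read for autofluorescence.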
Hits are given with their value; – = inactive; ? = inconclusive; · = not tested or not shown; [ ] = another dose, or the depositor's remark. Only some compounds are listed: those with a hit (about 5.5% of all), similar ones and a draw of the others. Unless noted, calls follow the shape of the dose curve; as a rule, active = well fitted curve in the direction sought with a large enough effect; inconclusive = small, poorly fitted or top-dose-only effect, or another doubt; inactive = no such curve, though single readings can be large; an effect the other way counts as inactive or inconclusive.

SMILES	Gal4-VP16 FLuc	Chronic BCR inh	uPA generation	Mito fusion yeast	RORg inh	Integrin act MD
CCN(CC(=O)Nc1c(F)cccc1F)C(=O)C1CCCN(C(=O)c2ccc(Cl)cc2)C1 (stereo unspecified)	11µM	–	–	–	10µM	–
CC(=O)c1ccc(OCCCCCCCOc2ccc(C(C)=O)cc2)cc1	–	–	–	–	–[1.91 µM]	–
O=C(c1ccc(Cl)c(Cl)c1)N1CCC(=O)N(C(COCc2cccc(Cl)c2)Cc2ccccc2)CC1 (stereo unspecified)	–	?	?	35µM	?	–
O=C(NC(NC(=S)Nc1ccccc1Cl)C(Cl)(Cl)Cl)c1cccc(Cl)c1 (stereo unspecified)	13µM	?	–	–	?	–
Oc1ccc(N=Nc2n[nH]c(-c3ccccc3)n2)cc1	–	?	–	–	?	–
Nc1sc2c(c1C(=O)c1ccc(Cl)cc1)CCCC2	–	·	·	·	–	·
CCC(C)Nc1nc(CN2CCOCC2)nc2sc3c(c12)CCC3 (stereo unspecified)	?	?	–	–	11µM	–
Cn1c(CCCNC(=O)c2ccccc2)nc2ccccc21	–	?	–	–	–	–
Cn1cc(CNCc2ccc(-n3cccn3)cc2)c(-c2ccccc2F)n1	11.2µM	–	–	–	?	–
Cc1cc(C)n(-c2nc3ccccc3nc2N2CCC(C)CC2)n1	?	?	·	–	?	–
CCOc1ccc(OCCC(=O)N(CC)CC(=O)NCc2ccc(Cl)cc2)cc1	·	–	–	–	·	–
COc1cc(OC)c(OC)cc1CNc1sc2c(c1C(=O)Nc1ccccc1OC)CCC2	·	–	·	·	·	·
Cc1nn(-c2ccccc2Cl)c(Cl)c1/C=N/Nc1nc2ccccc2s1	0.32µM	–	–	–	1µM	–
O=[N+]([O-])c1cc(Br)c(O)c(/C=N/Nc2nnnn2-c2cccc3ccccc23)c1	6.3µM	–	·	–	3.2µM	–
COC(=O)c1nc(NNC(=O)c2ccccc2)sc1-c1ccccc1	–	–	–	–	14µM	–
Cc1ccc(CSC2=Nc3ccccc3C3=NC(CC(=O)NCc4cccs4)C(=O)N23)c(C)c1 (stereo unspecified)	·	–	·	·	·	·
Cc1[nH]c2ccccc2c1C(=O)C(C)OC(=O)C1CCC1 (stereo unspecified)	·	–	–	–	·	–
O=C(Nc1cc(Sc2nc3ccccc3s2)cc([N+](=O)[O-])c1)c1ccccc1	–	–	–	?	–	–
CN(C)C(=O)c1ccc(-c2cncnc2N2CCNCC2)cc1	–	·	·	·	–	·
Cc1ccccc1C(=O)NNC(=S)NC(=O)c1cccnc1	?	?	–	–	11µM	–
CCc1nnc(NC(=O)c2ccncc2)s1	–	–	–	–	–	–
O=C(CN1CCOCC1)Nc1nc(-c2ccc3c(c2)CCN3S(=O)(=O)c2ccccc2)cs1	?	–	–	–	–	–
Cc1cccc(NC(=S)N/N=C2/CCCCc3ccccc32)c1	6.3µM	?	–	–	2.8µM	–
COc1ncc2nc(-c3cccs3)c(=O)n(Cc3ccc(F)cc3)c2n1	–	·	·	·	–	·
COc1ccc(C(=O)/C(C#N)=N/Nc2ccccc2[N+](=O)[O-])cc1	?	?	–	–	?	–
SMILES	Gal4-VP16 FLuc	Chronic BCR inh	uPA generation	Mito fusion yeast	RORg inh	Integrin act MD
COc1cccc(/C=N/NC(=O)c2ccc(=O)n(C)c2)c1O	3.2µM	–	–	–	0.63µM	–
CN1CCN(S(=O)(=O)c2ccc(Br)c3ccccc23)CC1	–	–	–	–	–	–
O=C1/C(=C/c2ccccn2)SC(=S)N1Nc1ncc(C(F)(F)F)cc1Cl	·	·	–	·	·	–
CCC(=O)Nc1nnc(-c2ccco2)o1	–	?	–	–	?	–
Cn1c(=O)c2c([nH]c(=S)n2Cc2ccc(Cl)cc2)n(C)c1=O	?	–	–	–	13µM	–
N#C/C(=C(/O)COC(=O)COc1cccc(Br)c1)c1nc2ccccc2[nH]1	13µM	?	?	–	–	–
CCn1nc(NS(=O)(=O)c2cccc3nonc23)c2cc3ccc(C)cc3nc21	–	–	–	–	–	–
Cc1ccc(Nc2nc3c(c(=O)[nH]2)CCCC3)cc1	?	–	–	–	–	–
Cc1cccc(-n2c(Cc3ccccc3)n[nH]c2=S)c1	14.1µM	–	–	–	3.98µM	?
CS(=O)(=O)c1ccc(-c2cccc(NC(=O)c3ccco3)c2)nn1	·	–	–	–	·	–
Cc1cc(C(=O)Cn2cnc3ccccc3c2=O)c(C)n1C1CC1	·	–	–	–	·	–
O=C(NN1CC(C(=O)OCc2ccc(Br)cc2)CC1=O)c1ccccc1 (stereo unspecified)	–	–	–	–	–	–
CCCCCCC(C)n1[nH]c(=O)c2c(C)cc(=O)[nH]c21 (stereo unspecified)	4µM	–	–	–	7.1µM	–
S=c1[nH]cnc2scc(-c3ccccc3)c12	0.501µM	–	–	–	0.501µM	–
N#Cc1ccc(-c2csc(NNC(=O)c3ccc(Br)cc3)n2)cc1	?	–	–	–	5µM	–
S=c1nc(C2COc3ccccc3O2)[nH][nH]1 (stereo unspecified)	–	–	–	–	13µM	–
O=C1ON=C(c2ccccc2)/C1=C/c1ccc(-c2ccccc2[N+](=O)[O-])o1	10µM	?	–	–	?	–
Cc1cc(=O)n2nc(N3CCC(C(=O)Nc4cccc(Cl)c4C)CC3)sc2n1	–	–	–	–	–	?
O=C(Nc1nc2ccccc2[nH]1)c1cccs1	13µM	?	–	–	5µM	–
Cc1ccccc1C(=O)Nc1nnc(-c2cccnc2)o1	5.01µM	?	–	–	3.16µM	–
O=C(/C=C/c1ccccc1)c1ccccc1	–	?	?	–	–	·
CCCCOc1ccc(C(=O)O)cc1	–	–	–	–	–	–
Cc1cc(=O)n2nc(N3CCCC3C(=O)Nc3cccc(Cl)c3C)sc2n1 (stereo unspecified)	–	–	–	–	16µM	–
O=C1CSC(=S)N1N=Cc1c[nH]c2ccc(Br)cc12	·	·	·	·	·	–
Cc1ccc(/C=N/Nc2cn[nH]c(=O)n2)o1	–	?	–	–	?	–
SMILES	Gal4-VP16 FLuc	Chronic BCR inh	uPA generation	Mito fusion yeast	RORg inh	Integrin act MD
CCOC(=O)CNC(=O)O[C@@H]1C(=O)c2cc(Br)ccc2O[C@H]1c1ccc2c(c1)OCO2	–	·	·	·	–	·
COc1ccc(C(=O)NNC(=O)c2ccccn2)cc1	5.6µM	?	3.2µM	–	7.1µM	–
COC(=O)c1sc(NC(=O)c2cc3c(s2)CCCC3)nc1C	?	–	·	–	1.8µM	–
Cc1cc(C)nc(N/N=C/C=C/c2ccccc2)n1	7.9µM	?	–	–	1.3µM	–
CCc1ccc(/C=C/c2c([N+](=O)[O-])c(=O)n(C)c(=O)n2C)cc1	–	?	6.3µM	–	?	–
Cc1ccccc1C(=O)Nc1nc(-c2cccnc2)cs1	–	?	–	–	–	–
